102 molecules from PubChem BioAssay AID1259343 (VanderVen Lab, College of Veterinary Medicine, Cornell …, 2017) can be followed below.

About 2,900 (47%) of roughly 6,200 compounds were called active. Cut-off read from the data, not from the text of the source: active = inhibition above about 50%; inactive = the rest. The set was probably picked from earlier hits. The list shows a part of the results.

The nature of this assay: Mycobacterium tuberculosis growth inhibition, primary screen (AID 1259343). As to conditions: inhibition: at 10 µM, hits give high values; outcome: 10 uM.
For `N#Cc1ccc(S(=O)(=O)N2CCN(c3ccccc3F)CC2)cc1`, the inhibition is 8.35% (inactive).

Turning to `CC(NC(=O)c1cncc(Br)c1)c1ccc(Cl)cc1` (configuration not stated), the inhibition was 86.8% (active).

As to `NC(=S)Cc1nc2ccccc2[nH]1`, the inhibition was 98.2% (active).

Consider `O=C(Nc1ccccc1)c1cccn(OCc2ccccc2F)c1=O`, for which the inhibition is 32.1% (inactive).

For `Fc1ccc(Cc2nc(CSc3c(F)c(F)cc(F)c3F)cs2)c(Cl)c1`, the inhibition is 50.2% (active).

With `COc1ccc(NC(=O)c2ccsc2)cc1OC(F)F`, the inhibition was 54.8% (active).

Regarding `Cn1ncc(NCc2ccc(-c3ccc4c(c3)CCO4)cc2)c(Cl)c1=O`, the inhibition is 68.8% (active).

With `NC(CCc1ccccc1)c1csc(Nc2nccc(C(F)(F)F)n2)n1` (configuration not stated), the inhibition was 50.5% (active).

Turning to `C=CCNC(=O)c1cccc(I)c1`, the inhibition is -37.8% (inactive).

As to `NC(=O)C1CCN(C(=O)c2ccc(-c3cccc(Cl)c3Cl)o2)CC1`, the inhibition was 57.6% (active).

Turning to `Cc1cc(NC(=O)c2ccc(CN3C(=O)CC4(CCCC4)C3=O)cc2)ccc1Cl`, the inhibition is -6.77% (inactive).

For the molecule `COc1cc(C)c2c(=O)cc(-c3ccccc3)oc2c1`, the inhibition is 47.7% (inactive).

In the case of `O=S(=O)(/C=C/C=C/Sc1ccccc1)c1ccccc1`, the inhibition is 90.4% (active).

Regarding `Cn1c(=NN=Cc2ccc(OC(F)F)cc2)sc2ccccc21`, the inhibition is -24.6% (inactive).

With `O=[N+]([O-])c1ccc(CON=Cc2ccc(Cl)cc2Cl)cc1`, the inhibition is -5.39% (inactive).

Turning to `C=Cc1ccc(CSc2nccn(-c3ccc(C)cc3)c2=O)cc1`, the inhibition is 95.7% (active).

On to `COc1cc(Oc2ccccc2)ccc1N`, for which the inhibition was 23.5% (inactive).

For the molecule `N#Cc1ccccc1-c1ccc(COc2coc(CN3CCN(C(=O)c4ccc([N+](=O)[O-])o4)CC3)cc2=O)cc1`, the inhibition was 102% (active).

On to `COc1ccc(-c2noc(CSc3nnnn3C3CCCC3)n2)cc1`, for which the inhibition is 41% (inactive).

Turning to `Cc1sc(C(=O)N2CCOC(C(N)=O)C2)cc1-c1ccc(F)cc1` (configuration not stated), the inhibition is 5.13% (inactive).

Take `Cc1ccc(NC(=O)CN2CCc3ccccc32)cc1F`: the inhibition was 54.7% (active).

In the case of `COc1cc(Cc2cnc(N)nc2N)cc(OC)c1OC`, the inhibition is 98.3% (active).

For `O=[N+]([O-])c1cccc(-c2n[nH]c(=S)o2)c1`, the inhibition is 91.4% (active).

As to `O=C(Nc1ncc(-c2ccccc2)s1)OCC(F)(F)F`, the inhibition was 0.3% (inactive).

`COc1ccc([C@@H](C)C(=O)c2ccc(O)cc2O)cc1`: the inhibition is 64.6% (active).

Take `CC(NC(=O)c1ccc2ncsc2c1)C1CC2CCC1C2` (configuration not stated): the inhibition was 5.4% (inactive).

With `O=C(Nc1cccc(-c2cccc(Cl)c2)c1)C1CCN(Cc2ccncc2)CC1`, the inhibition was 92.8% (active).

As for `Cc1cccc(NC(C)c2nnc(-c3cccs3)o2)c1C` (configuration not stated), the inhibition was 61.2% (active).

Regarding `CCOc1cc(C2=NN(c3ccc(C)cc3)C(=O)CC2)ccc1O`, the inhibition was 6.87% (inactive).

With `c1ncc(-c2ccc(NCC3CCOCC3)cc2)o1`, the inhibition was 35.5% (inactive).

In the case of `O=C(Cc1cc(-c2cc3ccccc3o2)on1)NCCCc1ccccc1`, the inhibition is 93.4% (active).

Regarding `Cc1nn2c(-c3cccc(C(F)(F)F)c3)cc(C(=O)O)nc2c1-c1ccccc1`, the inhibition was 89.3% (active).

In the case of `Cc1ccc(Nc2nc(C)c([N+](=O)[O-])c(N3CCOCC3)n2)c(C)c1`, the inhibition was 2.59% (inactive).

`O=C(C=Cc1cccs1)N1CCN(Cc2nc3ccccc3s2)CC1`: the inhibition was 67.3% (active).

Turning to `O=C(NC1CCCCC1)c1c(O)nc2ccccn2c1=O`, the inhibition is 42.4% (inactive).

In the case of `Cc1cc(Oc2ccc(C(=O)O)cn2)ccc1C(C)C`, the inhibition is 59.3% (active).

On to `O=C(Nc1ccc(I)cc1)Nc1ccc(Cl)c(Cl)c1`, for which the inhibition was -0.68% (inactive).

For the molecule `CN(C(=O)/C=C/c1ccc([N+](=O)[O-])s1)c1ccccc1`, the inhibition was 6.56% (inactive).

With `CCOC(=O)N1CCN(C(=O)c2cc(COc3ccc(C)c(C)c3)on2)CC1`, the inhibition was 74.9% (active).

As for `O=C(C=Cc1ccco1)NCc1ccc(F)cc1`, the inhibition was 72.3% (active).

Regarding `CCC(=O)O[C@H]1CCC2C3CCc4cc(O)ccc4C3CC[C@@]21C` (some centres not stated), the inhibition is 46.7% (inactive).

As for `CC1(CCc2ccccc2)CCN(c2cn[nH]c(=O)c2Cl)C1` (configuration not stated), the inhibition is 71.2% (active).

On to `Cc1nnsc1C(=O)Nc1ccc(C(=O)OC2CCCC2)cc1`, for which the inhibition is -6.8% (inactive).

Turning to `CCc1cc(C(=O)O)c(NC(=O)c2ccccc2C)s1`, the inhibition was 18.1% (inactive).

Turning to `CCCc1cc(=O)[nH]c(-n2nc(C)cc2NC(=O)c2ccc(C(F)(F)F)cc2)n1`, the inhibition is 102% (active).

Turning to `Cc1cccc(-c2ccc(NC(=O)C3CCN(Cc4nccs4)CC3)cc2)c1`, the inhibition was 37.9% (inactive).

For the molecule `CCCC(=O)Oc1c(S(=O)(=O)c2ccc([N+](=O)[O-])cc2)c(C)nn1-c1ccccc1`, the inhibition is 28.6% (inactive).

`CONC(=O)c1oc2c(ccc3ccccc32)c1C`: the inhibition was 21.5% (inactive).

For `Cc1ccc(NC(=O)CSc2nc(CC(=O)NCCC3=CCCCC3)cs2)cc1`, the inhibition is 81.6% (active).

For `Cc1ccc(OCCCn2cnc3ccccc32)cc1`, the inhibition is 36% (inactive).

With `O=C1C(=Cc2ccc(OC(F)F)cc2OC(F)F)Oc2cc(O)ccc21`, the inhibition is 56.9% (active).

Take `O=C(Nc1ccc(Oc2ccccc2)nc1)C1CCN(C(=O)c2cnsn2)CC1`: the inhibition is 93.8% (active).

In the case of `Cc1nnc(NCCC23CC4CC(CC(C4)C2)C3)c(C#N)c1C`, the inhibition was 50.3% (active).

As for `Fc1ccc(Oc2cc(Cl)ncn2)cc1`, the inhibition was 73.1% (active).

In the case of `Cc1ncsc1C(=O)Nc1scc(C2CCCCC2)c1C(N)=O`, the inhibition is 24.3% (inactive).

As to `CC1=NN(C(=O)c2ccccc2)C(C)(NN(C)c2ccccc2)C1` (configuration not stated), the inhibition is 75.7% (active).

With `COCCCn1c(-c2ccc(C)cc2)nc2oc3ccccc3c(=O)c2c1=O`, the inhibition was 9.29% (inactive).

Turning to `CCCCN(C)C1=CC2=CC(=C(C#N)C#N)CCC2CC1` (configuration not stated), the inhibition was 45.5% (inactive).

For the molecule `O=C(NC1CCN(c2ccccc2C(=O)NCc2ccc(F)cc2)CC1)c1ccc(C(F)(F)F)cc1`, the inhibition was -29.8% (inactive).

For the molecule `Cc1ccc(CSc2nc(CC(=O)NCc3ccco3)cs2)cc1`, the inhibition is 90.2% (active).

Regarding `CC1CC(=O)NN1CC(=O)N1c2ccccc2OCC1c1ccccc1` (configuration not stated), the inhibition was 26.4% (inactive).

Regarding `CCC(CNC(=O)/C=C/c1sccc1C)c1ccccc1` (configuration not stated), the inhibition is 28.2% (inactive).

Take `O=[N+]([O-])c1cc(Cl)ccc1NS(=O)(=O)c1cccc(C(F)(F)F)c1`: the inhibition was -1.17% (inactive).

On to `O=c1c(C=NCc2ccco2)c(NCc2ccco2)nc2ccccn12`, for which the inhibition was 88.3% (active).

For `O=C(Nc1ccc(Oc2ccccc2Cl)cc1)N1CCOC2CCCCC21` (configuration not stated), the inhibition was 26.2% (inactive).

`CSc1ccccc1NS(=O)(=O)c1ccc2ccccc2c1`: the inhibition was 11.2% (inactive).

For the molecule `Cc1ccc(OCc2cc(C(=O)N(C)CCc3ccccc3)no2)cc1C`, the inhibition is 93.7% (active).

In the case of `CC1CC(C)CN(S(=O)(=O)NCc2cc3ccccc3[nH]2)C1` (configuration not stated), the inhibition was 27.9% (inactive).

Turning to `Cc1ccc(OCCN(C)c2ccccc2)cn1`, the inhibition was -0.64% (inactive).

Turning to `COc1ccc(C2CC(=O)c3cc([N+](=O)[O-])ccc3O2)cc1` (configuration not stated), the inhibition is 96.6% (active).

Regarding `CC(C)Cc1nnc(NC(=O)c2cccc(C#N)c2)s1`, the inhibition is 20.8% (inactive).

Regarding `CC(=O)Nc1ccc(Sc2nc(C)cc(C)c2C#N)cc1`, the inhibition is -11.9% (inactive).

In the case of `Clc1ccc(CSc2ncccn2)cc1`, the inhibition was 55.1% (active).

Consider `COC(=O)[C@H]1[C@H]2C[C@@H]3c4[nH]c5cc(OC)ccc5c4CCN3C[C@H]2C[C@@H](OC(=O)c2cc(OC)c(OC)c(OC)c2)[C@@H]1OC`, for which the inhibition was 45.9% (inactive).

On to `COc1ccc(C2(C(=O)Nc3nc(C)c(C)s3)CCCCC2)cc1`, for which the inhibition is 91.6% (active).

Consider `O=C(NCCC12CC3CC(CC(C3)C1)C2)c1ccc2c(=O)n3c(nc2c1)CCCCC3`, for which the inhibition is 67% (active).

`COC(=O)c1ccc(N2CCN(Cc3nc(Cc4cccc(F)c4)no3)CC2)cc1`: the inhibition is 59.4% (active).

`Cc1[nH]ccc2c1[nH]c1cc(=O)ccc12`: the inhibition was 90.6% (active).

As to `O=C(Nc1ccc(CNS(=O)(=O)c2c(Cl)cccc2Cl)cc1)C1CC1`, the inhibition is 27.6% (inactive).

Consider `C=CCSc1nnc(NC(=O)c2cc(Br)ccc2Cl)s1`, for which the inhibition was 9.41% (inactive).

For `CCOC(=O)c1nn(-c2ccc(OCC)cc2)c2nnc(Cc3cccnc3)c(=O)n12`, the inhibition was -11.2% (inactive).

Take `COc1ccccc1NC(=O)N(Cc1ccsc1)C1CC1`: the inhibition was 16% (inactive).

As to `CCOP(=O)(Oc1ccccc1)c1c([N+](=O)[O-])cc(C(F)(F)F)cc1[N+](=O)[O-]` (configuration not stated), the inhibition was 94.9% (active).

For `COc1ccc(N=c2scc(-c3cc4ccccc4o3)n2CC2CCCO2)cc1` (configuration not stated), the inhibition was 77% (active).

For the molecule `O=S(=O)(NCCCCOc1ccc(Cl)cc1)c1cccc(F)c1`, the inhibition was 88.5% (active).

For `CCOC(=O)COc1ccc2c(=O)c(-c3ccccc3)c(C)oc2c1`, the inhibition is 41.9% (inactive).

As to `CCN(C)c1cc(N2CCN(Cc3cc4ccccc4n3C)CC2)ncn1`, the inhibition is 49.3% (inactive).

Regarding `Cc1ccc(OCc2cc(C(=O)N3CCCC3c3nc4ccccc4s3)no2)cn1` (configuration not stated), the inhibition was 81.4% (active).

`COc1ccc(NC(=S)Nc2ccc(OC(F)F)cc2)cn1`: the inhibition was 36.5% (inactive).

As to `S=c1[nH]nc(Cc2ccccc2)o1`, the inhibition was -26.6% (inactive).

`CC1CCC(C(C)C)C(OC(=O)Cn2c(-c3ccccc3)[n+](C)c3ccccc32)C1` (configuration not stated): the inhibition is 36.3% (inactive).

With `CC1(C(=O)Nc2ccc(F)c(-n3cccc3)c2)CCOCC1`, the inhibition was 49.2% (inactive).

As to `CC(NS(=O)(=O)CC1CCCCC1)c1cc2ccccc2o1` (configuration not stated), the inhibition was 91.2% (active).

As for `Fc1ccccc1N1CCN(Cc2nc(Cc3ccccc3Cl)no2)CC1`, the inhibition result is “inactive”.

As to `Cc1csc(Sc2ccc(NC(=O)C3CCC3)c(C)c2)n1`, the inhibition was 33.2% (inactive).

Regarding `O=C(CCl)c1ccc(NC(=O)c2ccco2)cc1`, the inhibition was 44.1% (inactive).

With `O=S(=O)(NC(C1CC1)C1CC1)c1cccc(Br)c1`, the inhibition was 14.3% (inactive).

As for `CCOc1ccccc1-n1nnc(C(=O)Nc2ccc(C(C)=O)cc2)c1C`, the inhibition is 70% (active).

`CCn1cnnc1CN(C)c1ccc(-c2nc(-c3ccccc3F)no2)cn1`: the inhibition is 7.76% (inactive).

Take `O=C1C=C2C(=CCOC2O)O1` (configuration not stated): the inhibition was 98.2% (active).

As for `C/C(=C/C(=O)C(C#N)c1nc2cc(Cl)ccc2s1)C1CC1` (configuration not stated), the inhibition is 63.6% (active).

On to `Cc1nc(-c2c[nH]c(C(=O)NC3CCC4CCCC4C3)c2)cs1` (configuration not stated), for which the inhibition is 87.9% (active).

Broadly, the inhibition is the change of the read-out against control, counted positive when it falls.
